Test results: PMC4552634, “A New Set of Chemical Starting Points with Plasmodium falciparum Transmission-Blocking Potential for Antimalarial Drug Discovery” (PLoS ONE, 2015)
Where two headings read alike, the source gives them in different places. Out of some 13,000 compounds screened, about 3,200 (25%) showed an effect of 50% or more. The list shows a part of the results.

Test system: P. falciparum stage V gametocytes
Set-up: BacTiter-Glo ATP luminescence viability of purified stage V gametocytes in 384-well plates, per cent inhibition versus DMSO
Conditions: 48 h, 5 µM, inhibitor

SMILES: Cc1cccc2nc(-c3ccc(-c4cccc(CN5CCN(CCN6CCOCC6)CC5)c4)s3)[nH]c12.O=C(O)C(F)(F)F [TCMDC-133925]
- % Inhibition: 7.217%

SMILES: O=C(Cc1ccccc1)NC(Nc1ccc([N+](=O)[O-])cc1)C(Cl)(Cl)Cl (stereo not drawn) [TCMDC-125789]
- % Inhibition: 52.36%

SMILES: N#Cc1ccc(NC(=O)N2CCCN(CCCCCNC(=O)/C=C/c3ccc(Cl)c(Cl)c3)CC2)cc1 [TCMDC-135746]
- % Inhibition: -26.45%

SMILES: COc1ccc2nc3cc(Cl)ccc3c(NCCNCC(O)CO)c2n1 (stereo not drawn) [TCMDC-137938]
- % Inhibition: 74.53%

SMILES: Cc1cc2nc(-c3ccc(C(=O)NCc4ccc(Cl)c(Cl)c4)cc3)[nH]c2cc1C [TCMDC-140430]
- % Inhibition: 14.5%

SMILES: CC1=C(C(=O)NC2CCC(CN3CCC(c4c[nH]c5ccccc45)CC3)CC2)Cc2ccccc21 (stereo not drawn) [TCMDC-139755]
- % Inhibition (% Inhibition): 71.55%

SMILES: CN(C)C(=O)O[C@@H]1CN[C@H](C#Cc2cc3ncnc(Nc4ccc5c(cnn5Cc5cccc(F)c5)c4)c3s2)C1 [TCMDC-135233]
- % Inhibition: 25.46%

SMILES: CC1=C(C(=O)NC2CCC(CN3CCC(c4c[nH]c5ccccc45)CC3)CC2)Cc2ccccc21 (stereo not drawn) [TCMDC-139765]
- % Inhibition (% Inhibition): -59.52%

SMILES: Cc1ccc(Cn2nc(N3CCNCC3)ccc2=O)cc1NC(=O)Nc1ccc(-c2ccccc2)cc1 [TCMDC-132580]
- % Inhibition: 107.8%

SMILES: Cn1cc(CN2CCCC(COC(c3ccc(F)cc3)c3ccc(F)cc3)C2)cn1 (stereo not drawn) [TCMDC-136043]
- % Inhibition: -3.69%

SMILES: COc1ccc(C2C(C(=O)Nc3ccc(C)c(F)c3)c3cc(OC)c(OC)cc3C(=O)N2C)cc1 (stereo not drawn) [TCMDC-123594]
- % Inhibition: -36.5%

SMILES: COc1ccc(NC(=O)/C=C/c2ccc(-c3ccccc3)cc2)cc1N1CCN(C)CC1 [TCMDC-138979]
- % Inhibition: -7.206%

SMILES: OC1(c2ccc(Br)cc2)CCN(C2CCN(Cc3ccccc3)CC2)CC1 [TCMDC-124137]
- % Inhibition: 40.29%

SMILES: O=C(Nc1cccc([N+](=O)[O-])c1)Nc1ccc(Cl)c(C(F)(F)F)c1 [TCMDC-123511]
- % Inhibition: -89.27%

SMILES: c1cc(-c2ccc(CNC3CC3)cc2)cc(-c2nc3ccccc3[nH]2)c1 [TCMDC-132538]
- % Inhibition: -44.27%

SMILES: Nc1cccc(CNCc2ccc(-c3cccc(-c4nc5ccc(C(F)(F)F)cc5[nH]4)c3)cc2)c1 [TCMDC-132929]
- % Inhibition: -69.76%

SMILES: O=C(C=C1c2ccccc2-c2ccccc21)NC1CCC(CN2CCC(c3c[nH]c4ccccc34)CC2)CC1 (stereo not drawn) [TCMDC-139918]
- % Inhibition (% Inhibition): -14.57%

SMILES: O=C(N[C@@H](CC1CCCCC1)C(=O)NC1CCCc2ccccc21)c1ccc(O)c(-c2cccc(C(F)(F)F)c2)c1 (stereo partly drawn) [TCMDC-140821]
- % Inhibition: 14.55%

SMILES: COc1ccc(C2CCN(CCN3CCC(NC(=O)c4cccc(-c5ccncc5)c4)CC3)CC2)c(OC)c1 [TCMDC-135431]
- % Inhibition: -2.358%

SMILES: O=C(Nc1cccc(C(F)(F)F)c1)NC1CCN(c2ccnc3cc(Cl)ccc23)CC1 [TCMDC-133567]
- % Inhibition: -12.77%

SMILES: CCN1CCC(N(Cc2ccc(-c3ccc(C(F)(F)F)cc3)cc2)C(=O)CCCCn2c(CCc3cccc(F)c3F)nc(=O)c3ccccc32)CC1 [TCMDC-141321]
- % Inhibition: 85.03%

SMILES: CN1CCN(c2cc(NC(=O)c3ccc(-c4ccc(Cl)cc4)cc3)ccc2Cl)CC1 [TCMDC-138671]
- % Inhibition: -15.54%

SMILES: O=C(Nc1ccc(Cl)c(Cl)c1)N1CCC(NCc2cccc([N+](=O)[O-])c2)CC1 [TCMDC-141277]
- % Inhibition: 22.25%

SMILES: Cn1cncc1C(=O)Nc1cccc(-c2cccc(-c3nc4ccc(C(F)(F)F)cc4[nH]3)c2)c1 [TCMDC-137061]
- % Inhibition: 89.86%

SMILES: CCOc1ccc2nc(C)cc(NN=Cc3ccccc3)c2c1 [TCMDC-142094]
- % Inhibition: -27.91%

SMILES: Cc1noc(C)c1-c1ccc(C(=C2CCCCCC2)c2ccc(O)cc2)cc1 [TCMDC-135873]
- % Inhibition: -11.65%

SMILES: Cc1cccc2[nH]c(-c3cccc(-c4cccc(NC(=O)Nc5ccc(F)c(F)c5F)c4)c3)nc12 [TCMDC-133227]
- % Inhibition: -33.06%

SMILES: CCCCCC(NCCCC)c1ccc(OCCOc2ccc(C(CCCCC)NCCCC)cc2)cc1 (stereo not drawn) [TCMDC-137613]
- % Inhibition: 107.4%

SMILES: OC(CN1c2ccccc2Sc2ccccc21)CN(C1CCCCC1)C1CCCCC1 (stereo not drawn) [TCMDC-125553]
- % Inhibition: 51.78%

SMILES: Cc1ccc(S(=O)(=O)N(CCCNCc2cccc(O)c2)c2ccccc2)cc1 [TCMDC-138022]
- % Inhibition: 66.9%

SMILES: CCn1c(-c2nonc2N)nc2c(-c3cccc(NC(=O)Nc4cccc(Cl)c4)c3)ncc(OCCCN)c21 [TCMDC-136193]
- % Inhibition: 104.3%

SMILES: Cc1cc(N[C@@H](Cc2ccccc2)C(=O)NCc2cccs2)nc(NCCc2ccccc2)n1 [TCMDC-134775]
- % Inhibition: 70.11%

SMILES: COc1ccc(C2CCN(CCCCNC(=O)c3ccc(NC(=O)c4ccc(Cl)cc4)cc3)C2)c(OC)c1 (stereo not drawn) [TCMDC-138281]
- % Inhibition: 10.37%

SMILES: O=C(C=C1c2ccccc2-c2ccccc21)NC1CCC(CN2CCC(c3c[nH]c4ccccc34)CC2)CC1 (stereo not drawn) [TCMDC-139906]
- % Inhibition (% Inhibition): -40.53%

SMILES: Cc1cc(N)c2cc(NC(=O)/C=C/c3ccccc3Cl)ccc2n1 [TCMDC-139459]
- % Inhibition: 113.2%

SMILES: COc1ccccc1CNC(=O)c1nn(-c2ccc(Cl)cc2)c(=O)c2ccccc12 [TCMDC-125601]
- % Inhibition: -3.161%

SMILES: CN(C)Cc1ccc(CNC2CCN(Cc3ccccc3Cl)CC2)cc1 [TCMDC-141671]
- % Inhibition: -2.208%

SMILES: CC1Cc2ccccc2N1S(=O)(=O)c1cccc(C(=O)Nc2nc(-c3ccccn3)cs2)c1 (stereo not drawn) [TCMDC-124559]
- % Inhibition: 76.73%

SMILES: Cc1cccc(NC(=O)c2ccc(C(=O)NC3CCN(CC4CCCCC4)CC3)cc2)c1 [TCMDC-136748]
- % Inhibition: -45.39%

SMILES: O=C(NC1CCC(CN2CCC(c3c[nH]c4ccccc34)CC2)CC1)c1[nH]c(=O)[nH]c(=O)c1F (stereo not drawn) [TCMDC-139889]
- % Inhibition: 14.48%

SMILES: CCN(CC)CCN(Cc1ccc(-c2ccc(C(F)(F)F)cc2)cc1)C(=O)Cn1c(/C=C/c2ccco2)nc(=O)c2ccccc21 [TCMDC-140939]
- % Inhibition: 82.58%

SMILES: CC(C)c1ccc(N(CC(=O)N/N=C/c2ccc(C(F)(F)F)cc2)S(=O)(=O)c2ccc(C(F)(F)F)cc2)cc1 [TCMDC-135354]
- % Inhibition: 13.17%
